In the library only some 2.2% were active in any assay of this set; here they are far more common.
EWS-Fli inh: EWS/Fli-driven NR0B1 reporter inhibitors, primary screen, A673 cells, NR0B1 luciferase, luminescence, MLPCN library; 350,000 tested, 0.67% active; inhibition, % at 12.6 µM; viability-normalised; AID 651661, 2012;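 active means mean inhibition of at least 50% after viability correction, with every replicate also passing that limit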;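 further: firefly luciferase signal divided by Alamar Blue viability fluorescence both relative to DMSO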
PGC1a acetyl inh: inhibitors of PGC1a acetylation signal, primary screen, cell-based, U2OS, AlphaScreen, inhibitor mode | AlphaScreen anti-acetyl-lysine; with virally co-expressed GCN5 acetyltransferase | inhibition, % at 15.6 µM | 350,000 tested, 0.17% active | AID 651687, 2012;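 active means every replicate shows inhibition of at least 40%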;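 further: 0% = neutral control wells and 100% = positive control wells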
PAX8 reporter: inhibitors of PAX8-driven TPO luciferase reporter, primary screen, RMG-I cells, single concentration | AID 652154, 2013 | inhibition, % at 12.6 µM | 360,000 tested, 1.2% active | SteadyGlo, 24 h;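 active means mean replicate inhibition at least 60% with every replicate also reaching 60%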;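 further: luciferase light reporting Pax8 driven TPO promoter activity; plate controls were median of neutral control wells for no effect and mitoxantrone controls for full effect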
LGR2 antag: inhibitors of bursicon-induced LGR2 CRE-luciferase signal, primary screen, cell-based, HEK293, CRE-luciferase reporter, bursicon stimulation | Drosophila bursicon receptor LGR2 (rickets) | bursicon-stimulated, 4 h | inhibition, % at 9.99 µM | 380,000 tested, 0.35% active;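 active means drop in luminescence signal, shown as inhibition above about 50% in the replicate tests, limit read from the data, passing the limit was not always enough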;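 further: agonist challenge used bursicon conditioned medium at about half maximal strength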
LMP1 NFkB inh: EBV LMP1-driven NF-kappaB luciferase reporter inhibitors, primary screen, cell-based, luminescence, single point | LMP1-induced NF-kappaB luciferase reporter cells | inhibition, % at 12.5 µM | 350,000 tested, 0.69% active | AID 504558, 2011; in the data active means inhibition above about 41%;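 further: 0% = neutral control wells and 100% = reference inhibitor control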
TRPM1 prom inh: inhibitors of MITF-dependent TRPM1 promoter reporter, primary screen, cell-based, SK-MEL-5, single point, luciferase. inhibition, % at 12.5 µM. 330,000 tested, 0.83% active. SK-MEL-5 TRPM1 promoter luciferase, 24 h;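 active means mean inhibition across replicates of 60% or more, whatever share of single replicates reaches that level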
Numbers without * were called inactive; u = inconclusive; x = not tested or not shown.

SMILES	EWS-Fli inh	PGC1a acetyl inh	PAX8 reporter	LGR2 antag	LMP1 NFkB inh	TRPM1 prom inh
O=C(N/N=C/c1sc(N2CCOCC2)nc1-c1ccccc1)c1ccccc1O	x	x	-1	-8	10	6
Cc1ccc(S(=O)(=O)N(C)C[C@H]2OCCCC[C@H](C)Oc3ccc(NS(=O)(=O)c4ccc(Cl)cc4)cc3C(=O)N([C@@H](C)CO)C[C@@H]2C)cc1	-26	-3	89*	9	x	x
N=c1c2c(ncn1Cc1ccco1)Oc1c(ccc3ccccc13)C2c1ccccc1 (centres undefined)	x	x	8	10	11	15
Cc1nnc(NC(=O)CS(=O)(=O)Cc2ccccc2)s1	-2	1	4	15	3	-3
Cc1cc(C)cc(N(C(=O)c2cc3ccccc3oc2=O)C2C=CS(=O)(=O)C2)c1 (centres undefined)	15	x	6	24	8	-3
CCC(=O)Nc1nc(C)c(-c2csc(Nc3cccc(C(=O)O)c3)n2)s1	-1	12	-7	x	10	3
Cc1ccc(-c2cc(-c3ccccc3)no2)c(O)c1	x	-7	-49	u	3	10
CCN(CC)c1ccc2cc(-c3nc4ccccc4[nH]3)c(=O)oc2c1	x	-3	x	x	11	79*
CN1c2ccc(C#Cc3cccnc3)cc2[C@H]2[C@H](CCN2C(=O)C2CC2)[C@@H]1CO	-4	-3	-28	4	x	x
COC(=O)C[C@H]1CC[C@H](NS(=O)(=O)c2ccccc2F)[C@H](CO)O1	4	4	0	-9	x	x
O=[N+]([O-])c1ccc(-c2ccc(/C=N/Nc3nc(NCc4ccccc4)nc(N4CCOCC4)n3)o2)cc1	x	x	46	-13	-83	77*
C[C@H](CO)N1C[C@H](C)[C@H](CN(C)S(=O)(=O)c2ccccc2)Oc2ncc(C#CC(C)(C)O)cc2C1=O	-2	-6	-12	7	x	x
CC(C)CN(C(=O)COC(=O)c1cccs1)c1c(N)n(Cc2ccccc2)c(=O)[nH]c1=O	3	11	-13	-8	1	x
COc1cc(COCC(O)CN2C(C)CCCC2C)cc(OC)c1OC (centres undefined)	10	-1	-1	4	88*	-3
O=C(Nc1ccc2c(c1)[C@@H]1C[C@H](CC(=O)N3CCc4ccccc4C3)O[C@H](CO)[C@@H]1O2)Nc1ccccc1F	-2	-12	25	20	x	x
CCOC(=O)c1cccc(NC(=O)c2cc3ccccc3o2)c1	84*	-31	-79	-15	-12	-24
COc1ccc(NC(=O)Nc2ccc3c(c2)C(=O)N([C@@H](C)CO)C[C@@H](C)[C@H](CN(C)Cc2ccc(C(F)(F)F)cc2)OCCCC[C@@H](C)O3)cc1	0	-4	64*	5	x	x
CN1c2ccc(-c3cccc(F)c3)cc2[C@@H]2[C@@H](CCN2C(=O)Cc2ccccc2)[C@@H]1CO	2	3	75*	9	x	x
O=C(COc1ccccc1C(=O)NCc1ccccn1)Nc1ccc(Br)cc1	65*	x	-6	-6	-2	-22
Cc1noc(C)c1NC(=O)N(C)C[C@@H]1OCCCC[C@@H](C)Oc2ccc(NS(=O)(=O)c3ccc(Cl)cc3)cc2C(=O)N([C@H](C)CO)C[C@H]1C	1	-9	-1	-16	x	x
CC1CCN(CCOc2ccc(OCc3ccccc3)cc2)CC1	-22	0	118*	-19	-5	-53
COc1cccc(-c2cc(NC=O)c3ncc(-c4ccc(OC)c(OC)c4)n3c2)c1	26	-8	17	-36	x	x
CCC(=O)N1[C@H](CO)[C@H](c2ccc(-c3ccncc3)cc2)[C@@H]1CN(C)C(C)=O	3	x	x	-12	x	x
CCC1NC(=S)N(C2CCCCC2)C1=O (centres undefined)	x	55*	x	-1	0	3
COc1ccccc1CN1CCCC(C(=O)N(C)Cc2ccccc2)C1 (centres undefined)	x	45*	x	x	21	-6
SMILES	EWS-Fli inh	PGC1a acetyl inh	PAX8 reporter	LGR2 antag	LMP1 NFkB inh	TRPM1 prom inh
COc1ccc(-c2ccc3c(c2)O[C@H](CN(C)C(C)=O)[C@H](C)CN([C@@H](C)CO)S3(=O)=O)cc1	18	-1	x	-7	x	x
C[C@@H]1CN([C@H](C)CO)C(=O)c2cc(C3=CCCCC3)cnc2O[C@H]1CN(C)C(=O)CN1CCOCC1	-19	-1	x	13	x	x
Cc1ccc(C(=O)N/N=C/c2cccc(OC(=O)/C=C/c3ccco3)c2)cn1	-25	-3	-141	-5	-3	-28
O=C(O)[C@@H]1[C@H]2C[C@H]3c4[nH]c5ccccc5c4CCN3C[C@@H]2CC[C@@H]1O	-2	x	14	-5	65*	4
Oc1c(CN2CCCCC2)ccc2cccnc12	-2	25	54	-14	18	77*
NC1=NC[C@H](c2ccccc2)N1CCc1cc(C(F)(F)F)cc(C(F)(F)F)c1	61*	x	-6	16	-9	34
CCN(C(=O)COC(=O)c1c2c(nc3ccccc13)/C(=C/c1ccccc1)CC(C)C2)C1CCS(=O)(=O)C1 (centres undefined)	x	x	67*	18	-27	12
C[C@@H]1CN([C@@H](C)CO)C(=O)c2cc(NC(=O)CCC(F)(F)F)ccc2O[C@H]1CN(C)S(=O)(=O)c1ccc(F)cc1	2	4	-11	4	x	x
COCCSc1nnc(NC(=O)CCS(=O)(=O)c2ccccc2)s1	-16	x	80*	-2	10	2
COc1ccc(OC)c(N/C(C)=C/C(=O)c2ccccc2)c1	x	x	-173	-82	-43	-46
